Compounds without any hit were thinned out: in the full panel of roughly 83,000, 20% have a hit.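 Growth was measured after 48 h exposure to one concentration of compound in 96-well plates. Values under 10 count as active.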 Active and inactive are the calls of the source.
Legend:
Assay in all cases: NCI-60 one-dose screen, 48 h (100 = growth as untreated, 0 = no growth, -100 = all killed)
Settings in all cases: 10 µM unless noted
RPMI-8226 leukemia = system: RPMI-8226 leukemia
OVCAR-8 ovarian = system: OVCAR-8 ovarian
OVCAR-5 ovarian = system: OVCAR-5 ovarian
OVCAR-4 ovarian = system: OVCAR-4 ovarian
SK-OV-3 ovarian = system: SK-OV-3 ovarian
IGROV1 ovarian = system: IGROV1 ovarian
OVCAR-3 ovarian = system: OVCAR-3 ovarian
HS 578T breast = system: HS 578T breast
NCI/ADR-RES ovarian = system: NCI/ADR-RES ovarian
T-47D breast = system: T-47D breast
BT-549 breast = system: BT-549 breast
MDA-MB-435 melanoma = system: MDA-MB-435 melanoma
SW-620 colon = system: SW-620 colon
MCF7 breast = system: MCF7 breast
HCT-116 colon = system: HCT-116 colon
HCC-2998 colon = system: HCC-2998 colon
KM12 colon = system: KM12 colon
SR leukemia = system: SR leukemia

Measured: growth

N#Cc1c(-c2cccc([N+](=O)[O-])c2)nc(SCC(=O)c2ccc(Cl)cc2)[nH]c1=O
inactive: RPMI-8226 leukemia 102% | OVCAR-8 ovarian 99.3% | OVCAR-5 ovarian 102% | OVCAR-4 ovarian 102% | SK-OV-3 ovarian 95.4% | IGROV1 ovarian 104% | OVCAR-3 ovarian 103% | HS 578T breast 97.6% | NCI/ADR-RES ovarian 97.2% | T-47D breast 105% | BT-549 breast 99.7% | MDA-MB-435 melanoma 100% | SW-620 colon 98.4% | MCF7 breast 105% | HCT-116 colon 105% | HCC-2998 colon 106% | KM12 colon 99.4%

CCNc1nc2ccc(Nc3ccnc4cc(Cl)ccc34)cc2[nH]1
inactive: RPMI-8226 leukemia 86.7% | OVCAR-8 ovarian 75.8% | OVCAR-5 ovarian 113% | OVCAR-4 ovarian 82.6% | SK-OV-3 ovarian 108% | IGROV1 ovarian 91.3% | OVCAR-3 ovarian 107% | HS 578T breast 91.4% | NCI/ADR-RES ovarian 95.8% | T-47D breast 100% | BT-549 breast 86.8% | MDA-MB-435 melanoma 93.1% | SW-620 colon 57.8% | MCF7 breast 45.1% | HCT-116 colon 17.3% | HCC-2998 colon 84.1% | KM12 colon 67%

COc1ccc(/C=C/C(=O)Nc2cc(/C=C\c3cc(OC)c(OC)c(OC)c3)cc(OC)c2OC)cc1OC
active: NCI/ADR-RES ovarian -11.2% | T-47D breast 6.43% | BT-549 breast 8.93% | MDA-MB-435 melanoma -35%
inactive: RPMI-8226 leukemia 30.7% | OVCAR-8 ovarian 34.2% | OVCAR-5 ovarian 63.2% | OVCAR-4 ovarian 47.7% | SK-OV-3 ovarian 11.6% | IGROV1 ovarian 40.1% | OVCAR-3 ovarian 12.2% | HS 578T breast 29% | SW-620 colon 35.2% | MCF7 breast 16.8% | HCT-116 colon 19.2% | HCC-2998 colon 55.6% | KM12 colon 17.1%

Cn1cc(-c2csc(-c3c[nH]c4ccccc34)n2)c2ccnc(Cl)c21
inactive: RPMI-8226 leukemia 53.8% | OVCAR-8 ovarian 78.3% | OVCAR-5 ovarian 127% | OVCAR-4 ovarian 48.5% | SK-OV-3 ovarian 93.9% | IGROV1 ovarian 91.8% | OVCAR-3 ovarian 81% | HS 578T breast 80.8% | NCI/ADR-RES ovarian 81.8% | T-47D breast 18.4% | BT-549 breast 93.8% | MDA-MB-435 melanoma 75.7% | SW-620 colon 41.7% | MCF7 breast 30.3% | HCT-116 colon 59.4% | HCC-2998 colon 92.4% | KM12 colon 58.9%

COc1cc(C=O)ccc1OC1OC(COC(C)=O)C(OC(C)=O)C(OC(C)=O)C1OC(C)=O (configuration not stated)
inactive: RPMI-8226 leukemia 92.1% | OVCAR-8 ovarian 102% | OVCAR-5 ovarian 103% | OVCAR-4 ovarian 103% | SK-OV-3 ovarian 103% | IGROV1 ovarian 113% | OVCAR-3 ovarian 104% | HS 578T breast 104% | NCI/ADR-RES ovarian 103% | T-47D breast 92.4% | BT-549 breast 102% | MDA-MB-435 melanoma 107% | SW-620 colon 99.7% | MCF7 breast 97.3% | HCT-116 colon 100% | HCC-2998 colon 108% | KM12 colon 103%

CC(=O)[C@H]1CCC/C=C/[C@@H]2C[C@H](O)C[C@H]2[C@H](O)/C=C/C(=O)O1
inactive: RPMI-8226 leukemia 14.2% | OVCAR-8 ovarian 11.3% | OVCAR-5 ovarian 32.3% | OVCAR-4 ovarian 18.9% | SK-OV-3 ovarian 23.9% | HS 578T breast 36.9%
active: IGROV1 ovarian -5.3% | OVCAR-3 ovarian -31.1% | NCI/ADR-RES ovarian 3.11% | T-47D breast -12.2% | BT-549 breast 9.71% | MDA-MB-435 melanoma 8.17% | SW-620 colon -33.5% | MCF7 breast 3.81% | HCT-116 colon -45.1% | HCC-2998 colon -23.3% | KM12 colon -26.9%

Cn1cc(-c2nc(-c3c[nH]c4c(Cl)nccc34)cs2)c2cc(Br)ccc21
inactive: RPMI-8226 leukemia 78.6% | OVCAR-8 ovarian 80.2% | OVCAR-5 ovarian 97.6% | OVCAR-4 ovarian 90.5% | SK-OV-3 ovarian 95.6% | IGROV1 ovarian 102% | OVCAR-3 ovarian 111% | HS 578T breast 85.6% | NCI/ADR-RES ovarian 97.6% | T-47D breast 39.1% | BT-549 breast 95.7% | MDA-MB-435 melanoma 79.4% | SW-620 colon 98.6% | MCF7 breast 77.4% | HCT-116 colon 88.8% | HCC-2998 colon 114% | KM12 colon 86.2%

COc1cc(-c2cc(-c3ccc(N(C)C)cc3)nc(N3CCOCC3)c2C#N)cc(OC)c1OC
active: RPMI-8226 leukemia 9.28% | NCI/ADR-RES ovarian 4.22% | MDA-MB-435 melanoma 4.97%
inactive: OVCAR-8 ovarian 22.4% | OVCAR-5 ovarian 37.9% | OVCAR-4 ovarian 64.5% | SK-OV-3 ovarian 55.9% | IGROV1 ovarian 42.2% | OVCAR-3 ovarian 87.9% | HS 578T breast 77.9% | T-47D breast 29.5% | BT-549 breast 47.2% | SW-620 colon 42.5% | MCF7 breast 36.2% | HCT-116 colon 12.3% | HCC-2998 colon 19.8%

Cc1c2cc[nH]c(=O)c2c(C)c2c1[nH]c1cc(OCCN3CCN(C)CC3)ccc12
inactive: OVCAR-5 ovarian 16.1% | IGROV1 ovarian 20.2% | OVCAR-3 ovarian 17.1% | HS 578T breast 15.1% | NCI/ADR-RES ovarian 23.2% | T-47D breast 22.7% | BT-549 breast 33.3% | HCC-2998 colon 35%
active: RPMI-8226 leukemia -8.18% | OVCAR-8 ovarian 5.54% | OVCAR-4 ovarian -1.71% | SK-OV-3 ovarian -1.65% | MDA-MB-435 melanoma 4.54% | SW-620 colon 9.61% | MCF7 breast -11.6% | HCT-116 colon 7.2% | KM12 colon 8.55%

O=C1/C=C/[C@@H](O)[C@@H]2C[C@@H](O)C[C@H]2/C=C/CCC[C@H](CCc2cccc3ccccc23)O1
inactive: RPMI-8226 leukemia 22% | OVCAR-8 ovarian 17.7% | OVCAR-5 ovarian 24.6% | OVCAR-4 ovarian 14.4% | SK-OV-3 ovarian 18.1% | HS 578T breast 39.5% | BT-549 breast 13.5%
active: IGROV1 ovarian 5.72% | OVCAR-3 ovarian -48.1% | NCI/ADR-RES ovarian 2.01% | T-47D breast 1.52% | MDA-MB-435 melanoma 6.06% | SW-620 colon -28% | MCF7 breast -30.8% | HCT-116 colon -63.9% | HCC-2998 colon 3.84%

COc1ccc2[nH]c(O)c(/C=c3/cc4c(c(-c5ccc(F)cc5)n3)=Nc3ccccc3-4)c2c1
active: SR leukemia 6.4%
inactive: OVCAR-8 ovarian 75.5% | OVCAR-5 ovarian 119% | OVCAR-4 ovarian 81.6% | SK-OV-3 ovarian 115% | IGROV1 ovarian 96.8% | OVCAR-3 ovarian 94.7% | HS 578T breast 78.8% | NCI/ADR-RES ovarian 52.1% | T-47D breast 73.6% | BT-549 breast 98.9% | MDA-MB-435 melanoma 34.4% | SW-620 colon 27.5% | MCF7 breast 26.8% | HCT-116 colon 27.9% | HCC-2998 colon 72.8% | KM12 colon 43.7%

CCOC(=O)CC1CSC(N/N=C/c2ccc(-n3cccn3)cc2)=N1 (configuration not stated)
inactive: RPMI-8226 leukemia 99.1% | OVCAR-8 ovarian 97.8% | OVCAR-5 ovarian 115% | OVCAR-4 ovarian 109% | SK-OV-3 ovarian 111% | IGROV1 ovarian 114% | OVCAR-3 ovarian 110% | HS 578T breast 97.8% | NCI/ADR-RES ovarian 101% | T-47D breast 106% | BT-549 breast 116% | MDA-MB-435 melanoma 110% | SW-620 colon 106% | MCF7 breast 98.1% | HCT-116 colon 98.7% | HCC-2998 colon 103% | KM12 colon 103%

COc1cccc(-c2nc3occn3c2-c2ccnc(NCCCNS(=O)(=O)c3ccc(C(F)(F)F)cc3)n2)c1
inactive: RPMI-8226 leukemia 79.3% | OVCAR-8 ovarian 87% | OVCAR-5 ovarian 128% | OVCAR-4 ovarian 76.4% | SK-OV-3 ovarian 81.9% | IGROV1 ovarian 90.5% | OVCAR-3 ovarian 100% | HS 578T breast 98.2% | NCI/ADR-RES ovarian 89.2% | T-47D breast 39.1% | BT-549 breast 93.4% | MDA-MB-435 melanoma 76.3% | SW-620 colon 124% | MCF7 breast 79.8% | HCT-116 colon 83.9% | HCC-2998 colon 124% | KM12 colon 91.5%

N#Cc1c(NCc2ccccc2I)sc2c1CCCCC2
inactive: RPMI-8226 leukemia 91.9% | OVCAR-8 ovarian 88.8% | OVCAR-5 ovarian 96.3% | OVCAR-4 ovarian 90% | SK-OV-3 ovarian 97.8% | IGROV1 ovarian 71.9% | OVCAR-3 ovarian 104% | HS 578T breast 93.3% | NCI/ADR-RES ovarian 89.7% | T-47D breast 73.3% | BT-549 breast 102% | MDA-MB-435 melanoma 99.9% | SW-620 colon 97.2% | MCF7 breast 80% | HCT-116 colon 90.3% | HCC-2998 colon 113% | KM12 colon 96.6%

COc1cc(C2C3=C(COC3=O)N(CCO)c3cc4c(cc32)CCC4)cc(OC)c1OC (configuration not stated)
inactive: RPMI-8226 leukemia 17.9% | OVCAR-8 ovarian 31.5% | OVCAR-4 ovarian 23.3% | HS 578T breast 14.5% | T-47D breast 54.1% | SW-620 colon 21.4%
active: OVCAR-5 ovarian 8% | SK-OV-3 ovarian -32.1% | IGROV1 ovarian 8.46% | OVCAR-3 ovarian -33.4% | NCI/ADR-RES ovarian -74.5% | BT-549 breast -9.83% | MDA-MB-435 melanoma -9.03% | MCF7 breast -16.2% | HCT-116 colon -35.3% | HCC-2998 colon -32.4% | KM12 colon -16.9%

O=C(C[n+]1cccc2ccccc21)c1ccc(O)c(O)c1
active: HCT-116 colon 5.16%
inactive: RPMI-8226 leukemia 17.4% | OVCAR-8 ovarian 49.2% | OVCAR-5 ovarian 88% | OVCAR-4 ovarian 55.1% | SK-OV-3 ovarian 120% | IGROV1 ovarian 48.5% | OVCAR-3 ovarian 35.7% | HS 578T breast 90.6% | NCI/ADR-RES ovarian 75.4% | T-47D breast 42% | BT-549 breast 65.7% | MDA-MB-435 melanoma 88.1% | SW-620 colon 23.8% | MCF7 breast 21.8% | HCC-2998 colon 90.4% | KM12 colon 100%

NC(=NCCCOc1ccc(F)cc1)Nc1ccc(I)cc1
inactive: RPMI-8226 leukemia 64.8% | OVCAR-8 ovarian 89.3% | OVCAR-5 ovarian 89.9% | OVCAR-4 ovarian 45.7% | SK-OV-3 ovarian 81.8% | IGROV1 ovarian 66.3% | OVCAR-3 ovarian 80.5% | HS 578T breast 84.6% | NCI/ADR-RES ovarian 81.5% | T-47D breast 28.2% | BT-549 breast 74.8% | MDA-MB-435 melanoma 64.4% | SW-620 colon 67.1% | MCF7 breast 10% | HCT-116 colon 58.7% | HCC-2998 colon 29.2% | KM12 colon 87.8%

Reference: PubChem BioAssay (NCI)
